ChEMBL document CHEMBL1157539, “Thousands of chemical starting points for antimalarial lead identification” (Nature, 2010)

These compounds were tested on Plasmodium falciparum (assay: GSK_TCMDC: Inhibition of Plasmodium falciparum 3D7 in whole red blood cells, using parasite LDH activity as an index of growth. Test compounds present at 2uM).
Format: functional

Structure (SMILES)	Inhibition [%]
CCCCNS(=O)(=O)c1ccc(NC(=O)c2cc([N+](=O)[O-])ccc2Cl)cc1	92
Cc1ccc(Sc2ccc(NC(=O)CN3CCN(C(=O)c4ccco4)CC3)cc2)cc1C	92
O=C(NCC1CCN(Cc2cccc(C(F)(F)F)c2)C1)c1cc(-c2cccc(F)c2)cs1.O=C(O)C(F)(F)F (centres undefined)	87
COc1ccc(NC(=O)/C=C/c2ccccc2Cl)cc1OCCN1CCC(N2CCCC2)CC1.O=C(O)C(=O)O	100
O=C(Nc1ccc(Cl)cc1)c1ccc(CN2CCCN(Cc3cccc(Cl)c3)CC2)cc1.O=C(O)C(F)(F)F	96
O=C(Nc1ccc(C(F)(F)F)cc1)N[C@H]1CCN(CCCCCNC(=O)C2CC2c2ccc(Cl)c(Cl)c2)C1 (some centres undefined)	96
O=C(Nc1cccc(OC2CCN(Cc3ccc(F)cc3)CC2)c1)c1ccc(C(F)(F)F)cc1.O=C(O)C(F)(F)F	94
Cc1c(CNCCCNc2nc3cscc3[nH]2)sc(C(F)F)c1Br.Cl	99
CC(=O)Nc1cccc(C(=O)Nc2ccc(-c3cccc(-c4nc5cccc(C)c5[nH]4)c3)cc2)c1	100
Cl.c1cc2[nH]c(CCCCc3nc4cc(C5=N[C@H]6CCCC[C@H]6N5)ccc4[nH]3)nc2cc1C1=N[C@H]2CCCC[C@H]2N1	90
O=C(NCC1CCC(C(=O)NC2CCCc3ccccc32)CC1)c1ccc(O)c(-c2ccc(Cl)c(Cl)c2)c1 (centres undefined)	93
CC(=O)c1ccc(NC(=O)Nc2ccc3nccc(N4CCN(C)CC4)c3c2)cc1	100
Cc1cc(-c2ccc(S(=O)(=O)Nc3cc4c(cc3OC(C)C)CCN(C)CC4)cc2)ccc1Cl.Cl	90
CN(c1ccc(NC(=O)Nc2cc(C(C)(C)C)on2)cc1)c1ccnc(NCCN2CCOCC2)n1.O=C(O)C(F)(F)F	95
CS(=O)(=O)NCCCNCc1ccc(-c2ccc(-c3nc4cc(F)ccc4[nH]3)s2)cc1.O=C(O)C(F)(F)F	95
CCn1c(-c2nc(-c3ccc4c(c3)OCO4)cnc2N)nc2cnccc21	100
CC(=O)c1ccc2c(c1)C(NC(=O)c1cccc(Cl)c1Cl)C(CO)C(C)(C)O2 (centres undefined)	99

Structure (SMILES)	Inhibition [%]
Cc1ccc(C)c(NC(=O)Nc2ccc(C)c(-c3ccc(C(=O)Nc4ccncc4)cc3)c2)c1	98
Cc1cc(N[C@@H](Cc2ccccc2)C(=O)NC2CCCC2)nc(NCCOc2ccccc2)n1.O=C(O)C(F)(F)F	98
CCCOc1ccccc1-c1nc2[nH]c3c(c2c(=O)[nH]1)CCN(C)C3	87
CCNc1cc(C(=O)N[C@@H](Cc2ccccc2)[C@H](O)CNC2CCC(C(C)(C)C)CC2)cc(N2CCCC2=O)c1 (some centres undefined)	98
CN1CCc2ccc(NC(=O)Nc3ccc(-c4ccccc4)cc3)cc2C1	90
CN1CCN(Cc2cccc(-c3ccc4c(Nc5ccc(Oc6cccnc6)cc5)ccnc4c3)c2)CC1	100
Cl.N=c1c2c(n(Cc3cccc(Cl)c3)c3c1CCC3)CCCC2	97
N#Cc1cncc(-c2nc3c(N4CCCC(N)C4)cccc3n2CCNCc2ccccc2)c1.O=C(O)C(F)(F)F (centres undefined)	100
CC(=O)c1cccc2cc(C(=O)NC3CCC(CCN4CCc5ccc(C#N)cc5C4)CC3)[nH]c12.Cl (centres undefined)	100
COc1ccc(C2C(C(=O)Nc3ccc(C)cc3Br)c3ccccc3C(=O)N2C)cc1 (centres undefined)	96
COc1ccc(NC(=O)NC2CCN(CCCOc3cc(C)nc4ccccc34)CC2)cc1OC	97
Cl.Nc1ncnc2occ(-c3ccc(NC(=O)Nc4cc(C(F)(F)F)ccc4F)cc3)c12 [GW770249A]	99
CC(C)=CC1C(C(=O)n2c(=N)[nH]c3ccccc32)C1(C)C (centres undefined)	99
Cl.N#Cc1ccc2c(c1)CN(CCC1CCC(NC(=O)c3cc4cc(OC(F)(F)F)ccc4[nH]3)CC1)CC2 (centres undefined)	100
CCC[C@@H]([C@@H](CC1CCC(C)CC1)C(=O)N[C@@H](CCCCNC(=O)c1ccccn1)C(=O)Nc1nccs1)N(O)C=O (some centres undefined)	100
O=C(/C=C/c1ccc(C(F)(F)F)cc1)NCCCCCN1CCN(C(=O)Nc2ccc(F)c(Cl)c2)CC1	89
CS(=O)(=O)O.O=[N+]([O-])c1ccc(CNCCCCCCNCc2ccc([N+](=O)[O-])c3ccccc23)c2ccccc12	100
